Data reported in the supplement of paper PMC3334620.
Whole data set: some 33,000 sequences, median “E-score (-0.5 to 0.5)” near -0.016, cut for the highest 2% near 0.32. Many of the other results were omitted from the sample, so the highest values are more common in it than they were.

biological target: T1, Stp1 (UniProt B3LFK1); assay: PBM E-score (8-mer binding enrichment) (E-score (-0.5 to 0.5)); higher = stronger / more preferred TF binding; settings: protein concentration: 200 nM; construct: GST-full length
T1 sequence: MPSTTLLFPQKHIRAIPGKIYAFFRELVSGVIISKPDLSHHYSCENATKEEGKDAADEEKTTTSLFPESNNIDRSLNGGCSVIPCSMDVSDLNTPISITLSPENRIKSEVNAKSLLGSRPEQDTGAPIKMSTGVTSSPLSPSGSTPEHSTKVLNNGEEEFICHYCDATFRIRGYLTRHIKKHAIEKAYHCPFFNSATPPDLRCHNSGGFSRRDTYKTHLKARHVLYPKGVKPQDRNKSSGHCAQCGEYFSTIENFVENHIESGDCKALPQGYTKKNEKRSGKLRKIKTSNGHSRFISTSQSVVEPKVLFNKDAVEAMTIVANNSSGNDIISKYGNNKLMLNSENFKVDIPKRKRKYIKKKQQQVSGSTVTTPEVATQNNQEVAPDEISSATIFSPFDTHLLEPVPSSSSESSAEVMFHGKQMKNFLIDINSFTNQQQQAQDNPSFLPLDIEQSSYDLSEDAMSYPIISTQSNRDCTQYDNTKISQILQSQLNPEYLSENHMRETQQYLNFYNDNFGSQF
Method in brief: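 PURExpress in vitro transcription/translation supplied GST-tagged yeast transcription factors, either full-length or DNA-binding domain. Applied at about 100-200 nM to universal all-10-mer Agilent arrays double-stranded by primer extension, the bound protein was detected with fluorescent anti-GST. E-scores, modified Wilcoxon-Mann-Whitney statistics, were given by the Universal PBM Analysis Suite to ungapped eight-base words pooled with their reverse complements after masliner normalisation.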

Sequence	PBM E-score
CTGCGGTA	0.0752
GCGCCTCA	0.401
CCGGTAGG	0.0318
CAAAACGC	0.322
AGGCGCCC	0.232
CAGAACGA	0.00724
AAAAACGA	0.128
ACACCGTA	-0.0212
AAGGCACT	0.323
GAAAGGAC	0.0713
CGTGCCGA	0.352
ACGGCAAT	0.45
ACGGCGGG	0.289
AGCGCCCA	-0.225
GCCCTAGA	-0.0515
ACCGGCTG	-0.0577
GATTAGGC	0.02
GCTACACC	-0.0559
CGGCACAA	0.405
AATCATTC	0.146
ATCGCGCC	0.394
AATACGGC	0.453
CGGCGGCA	0.418
CTACGGAA	0.0958
GAGGGGGC	-0.277

Sequence	PBM E-score
ATGCCGTA	0.478
GTCACCTA	-0.204
AAGACGGC	0.318
ATCCTGCA	-0.159
CGGCTTCA	0.368
GCGCGCGC	0.396
ATCAGCAT	0.0572
ACCCCGCT	-0.174
CCATGCCA	0.148
AGGCATTC	0.106
CATACTTA	-0.00908
CAGAAAGG	0.0864
TAAATCAA	0.0833
AGTTTGTC	-0.0407
CCGCACGA	0.27
GGGCTGAC	-0.134
GCCGTTTA	0.443
GATGCGCC	0.194
ACGCCGCT	0.423
CCGTGCTC	0.261
GGACTACC	-0.286
GCCGCAGA	0.372
CCGCCGCG	0.437
ACCGACGA	-0.0695
CGACTCGA	-0.115

Sequence	PBM E-score
CGCCAACG	0.0633
ACGAGGGA	-0.0556
AGCACGAA	0.0412
CACCGTTC	0.0204
AGGCGATC	0.128
AGCTTCAC	-0.221
AGCCGTTG	0.26
TAATAGTA	0.24
CAGGGCGG	-0.116
GTTGGCAA	0.0689
TACCGCAA	0.117
CTAACGGC	0.313
AGCGCCCC	0.0659
CCCGCGGC	0.411
AGCCTGCG	-0.245
CAGTCAAC	-0.139
GTGAGCAC	-0.066
ACAGGGCT	-0.0531
AGCACGGC	0.451
CAGGGCAC	0.355
GCTGCCAC	0.0537
ACGCCGCA	0.476
CCACACTA	0.127
ACAAACGC	0.252
CTTTTAGA	0.0884

Sequence	PBM E-score
ATGTCCTC	-0.113
GCGTACAA	0.167
CTCGACAA	-0.0792
GCCGCGAA	0.159
ATTCCTCA	0.0196
CGGCGGGA	0.207
CTTAGCCA	0.13
CTTTTCGA	0.174
CTGACCAG	-0.136
ATGCCACA	0.243
AGCCCACT	-0.203
AAGGATGC	-0.187
AGCCTCGG	-0.0283
GCGGCCCC	0.176
TGAGATCA	0.0358
CCCGGCGC	0.121
CTAGCGCC	0.16
GGAGCACC	-0.188
AGGGCGCC	0.343
GCCGCCAC	0.0605
CCGAGGAG	-0.0986
AAGCTACT	-0.0664
GCGCCCTA	0.342
ACGCGGCG	0.488
TAGCGCTA	-0.0704

Sequence	PBM E-score
CGGACGGC	0.442
GGATGAGA	-0.157
ATTCAAAC	0.11
GCGCCGCC	0.454
CCGGCATC	-0.0881
CCCTTTCC	-0.11
GCGGCGTA	0.433
ACCGGCGC	0.3
CGGCAACC	0.266
GCGGCGAA	0.427
CTCGCCTC	0.00469
GCTGCTGA	0.189
GAGGCCAA	-0.164
ATTGATTC	0.265
GGGCGAGA	-0.132
ATTGCTAC	0.0429
AGAAAGGC	0.206
AGCCGTAG	0.392
ACGCGGTA	0.0505
CCAACTAG	-0.0642
CAAAAGCC	0.121
CACGCGCC	0.291
GCCGAACA	0.114
GCAACCTA	0.081
CAATACGA	0.143

Sequence	PBM E-score
ACGTATAA	0.113
AGGCGTCA	0.172
GAGGCGAA	0.206
CAACCAGG	-0.196
AAGGCTCA	0.16
GGGAGCTA	-0.235
AATGGTCT	-0.0756
ACTCAAGA	-0.0476
CGATTAGA	0.083
GAACGTAA	0.0655
AGGCGGCG	0.391
AACGAGAA	0.00842
CGCTTACA	0.0771
ATTGCGCA	-0.0299
CCCACGGG	-0.166
CGGCGATC	0.373
ATAGTTTG	0.121
ATCGGCAC	0.297
GGGCAAAA	0.142
AAGGCGCT	0.396
CCCTAAAC	-0.193
AAGTGCCA	0.163
ACCGTTGA	-0.134
CGGACGTC	-0.00174
CTAGAGTC	-0.33

Sequence	PBM E-score
GTGGGCAA	-0.0572
AGTCAAGA	-0.0455
CTCCGTGC	0.228
GCGTATGA	0.09
AACGGCCA	0.214
CAGGCACG	0.174
CCAAACTA	-0.0843
GACGTGCC	0.238
CCATGAGA	-0.118
GGGCCTCA	-0.0568
AGAGAGTC	-0.173
CAGCCGTA	0.306
AGACGGAT	0.14
CATATATA	0.256
AAATTTCT	-0.0455
ACCAAACA	0.201
ACGGCCCT	0.275
AGGCGTCG	0.253
GTTTATTA	0.0702
GGATGCCC	-0.245
CAGGAGCC	-0.0638
ATGCGAAC	-0.103
TGAGAAAA	0.116
CCGCGACG	0.197
ATCGGCAA	0.106

Sequence	PBM E-score
AGCCGCCA	-0.122
CGAACAGA	0.0325
AATAGTAA	0.0925
CCAAGAGC	0.0254
TCCGTAAA	0.0695
ACGGCACC	0.484
AATGGCAT	0.356
CAGCGATC	-0.127
CTGGAGGC	-0.0215
CGGCGCGA	0.477
CGGCACCG	0.437
CCGGCGGC	0.152
ATGTTTCG	0.147
CGAAAGGC	0.355
AAGCGGAG	-0.0617
AGTACGGA	0.154
AGCGGCAC	0.457
TGGTGAAA	0.0915
CCGGCAAA	0.116
AGCAACCC	-0.306
ACAATCAT	-0.00872
ACGGTGCG	0.173
AACGGGGC	0.186
CCAAAGAA	0.068
ACCGCCGA	0.0744

Sequence	PBM E-score
ATGAGGCG	0.35
CATAATGC	0.0509
ACGCGGTG	0.0603
AGGACGGG	-0.271
GACACGGA	0.315
CGCTAGGA	-0.0128
ATAGGCGA	-0.0945
CGGCGTAG	0.335
GGCGCTAA	0.37
AAACGGTG	0.1
CAACGGCG	0.429
ATGACTTC	0.00281
ACAGCCGA	-0.0659
AAAGGCAG	0.172
AACGCCGA	0.292
GGTGGCTA	0.0168
CGTATAAA	0.319
AGGCGAGA	-0.0565
GGAGATAC	-0.0561
AGCGGCTA	0.165
CGCCGCTA	0.299
CGCAGTAA	0.0664
CAAGGCAA	0.264
CCAACTGA	-0.167
CATATAAG	0.118

Sequence	PBM E-score
GAAAACGC	0.119
AGGCGCGC	0.308
ACCGTCTA	-0.0765
GCCTGGAA	-0.133
CGGCGACC	0.203
ACGCGCGC	0.289
ACGCCTAC	-0.0656
GTGCCTAA	0.184
CGGGCGCC	0.269
AAAGGATT	-0.109
CGGCTTAC	0.104
AGGCGGAA	0.0802
GAGGCAGA	-0.118
AGCGTGCC	0.126
GAAGTGTC	-0.0596
ACTGCGGG	-0.153
GAAAGGCC	0.272
AAAGGGGG	-0.423
GGCTGACA	0.0532
GCGGCTCA	0.461
CGCCGCCC	0.346
CGCCACAG	-0.0135
ATGACGCC	0.2
AGGGCGAC	0.015
AATGTCAC	0.136

Sequence	PBM E-score
AGGCACGC	0.209
CGTAGGAA	-0.0469
GTGCGGCA	0.469
CGCGAGGC	0.421
ATACGCCG	0.381
CGCGCCAC	0.286
CCGCGCAG	0.221
AAATGCCG	0.443
CCGCCTAC	-0.0313
CACGGTAC	0.0963
AGGGATTG	-0.0197
CCCGCATA	0.21
GAGAACAA	0.145
ATGATCAT	0.17
AGTCGATC	-0.128
TAAGGCGA	0.315
ACAAGGCC	-0.026
GAAGCGCA	-0.0259
AGATGCCC	0.06
ACGGCTCA	0.403
GACGGCTC	0.307
AGGCGCAT	0.241
CCTACGGA	-0.13
ATTTGCCA	-0.0687
GCCTTGTA	0.354

Sequence	PBM E-score
CGTATAAC	0.217
TCCCATCA	-0.201
ATGGCATC	0.186
AACGCGGG	0.184
CGACTAGC	-0.13
GGAGTCAC	-0.236
CAAGGCTA	0.275
CCGGCGCG	0.298
AAAACATG	-0.00948
GAGGCACA	0.332
AAGGCACA	0.338
CAAAAGGC	0.359
ATGGCGGC	0.158
GAAATGCA	-0.0558
CCCTCAGG	-0.224
AAGTGCCC	0.079
GGGGACGA	-0.249
ACCCTTTC	-0.15
AGGGCACG	0.302
AGCGTTTA	-0.127
GACGGGAC	-0.203
GCGGCACA	0.463
AGGCGCCA	0.353
GGGCACAA	0.202
GACCGAGC	-0.228

Sequence	PBM E-score
TATATATA	0.345
CCGCATTC	0.105
AGCCGTTA	0.159
AGACGGGG	-0.154
TACTCTAA	0.034
CCGGCATA	-0.183
AAAGGCGG	0.111
AAGGCGAG	-0.158
GTGCCGAA	0.322
ATCTGCTC	-0.272
ACCTCCCG	-0.269
AAGGCTCT	0.21
AACTGCCG	0.329
GAGACAGA	-0.0347
CCAGCGCC	0.235
CTAAACGA	0.0761
ATCTTAAA	-0.0445
TGGGACAA	-0.23
AGGTGCGG	0.189
GAGACGGC	0.411
AGACGGCT	0.343
ACTCCCAG	-0.264
AGGCGCGA	0.392
GCTAAAGA	0.0376
AGAGTATG	-0.303

Sequence	PBM E-score
GTCAAATA	0.0762
CAAACGGA	0.236
ACGGCAGG	0.343
ACTGGCTC	-0.267
CAGCCTTC	-0.091
CGTAAGGC	0.358
AAATGCCT	0.285
ATGCCGCG	0.475
CACGCCGA	0.0798
TCGGCTCA	-0.0668
CGGCCAGC	-0.206
AGGCCGTC	-0.0198
CAAGCCCA	-0.0787
GACCTTTA	-0.0597
CTCCTGCA	-0.244
AAGGGCGC	0.354
AGCTCATC	-0.307
CCCGTTGA	-0.0684
AAGGCGAA	0.197
GCACGAAA	0.326
CCGCGTCC	0.296
